NS1 inh: influenza NS1 inhibition; AID 2326; 270,000 tested, 0.4% active; Potency, µM (highest dose often 46.1 µM), inactives show at the top dose activity, positive = more growth; calls by dose curve; note: actives are rising curves; nearly all actives have a fitted effect of over 50% in size
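Growth recovery, yeast-based: influenza A NS1 expressed in S. cerevisiae causes slow growth, and suppressors are detected by OD600. The parent strain without NS1 is used as positive control.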
Pf growth 96h: inhibits malaria parasite growth, 96 h; 320,000 tested, 6.9% active; Potency, µM (doses to about 28.7 µM), for the others: at the top dose activity change, negative = inhibition, usual class: inhibitors; P. falciparum luciferase reporter growth, 96 h; note: % is set by controls: 0 for no effect and ±100 for the full control effect
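Plates of compound plus infected erythrocytes (2% hematocrit, 0.05% parasitemia final) incubate 96 hours, 37 C, 5% CO2. Detection reagent added; reduced luminescence from the parasites' luciferase reporter flags inhibition.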
SARS PLP yeast: inhibitors of SARS-CoV papain-like protease in yeast | S. cerevisiae expressing SARS-CoV PLpro, growth rescue | Potency, µM (highest dose often 32.9 µM), for inactives: at the top dose activity, positive = growth rescue, most hits filed as activators | 330,000 tested, 0.19% active; calls by dose curve; note: 0% is about no effect; nearly all actives have a fitted effect of over 55% in size
Pf growth 48h: P. falciparum growth inhibition at 48 hours (one generation) | P. falciparum luciferase growth in erythrocytes, 48 h | Potency, µM (highest dose often 28.7 µM), for the others: top-dose activity change, negative = inhibition, most hits filed as inhibitors | 310,000 tested, 5.9% active | AID 504832; note: % is set by controls: 0 for no effect and ±100 for the full control effect
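Firefly luciferase activity from engineered P. falciparum reports growth; inhibitors lower the luminescent signal. Cultures contained 2% hematocrit erythrocytes at 0.1% final parasitemia.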
Starred values were filed as active, the others as inactive; ? = inconclusive; . = no result given; ! = repeats disagree; [ ] = another dose, or the depositor's remark. Most compounds without a hit are left out; they make up all but 10% or so of the library. Unless noted, calls come from the whole dose curve; as a rule, active = well fitted inhibition curve with a large enough effect; inconclusive = small, poorly fitted or top-dose-only effect, or another doubt; inactive = no such curve, though single readings can be large or run the other way. Potency is the fitted concentration of half-maximal effect.

SMILES	NS1 inh	Pf growth 96h	SARS PLP yeast	Pf growth 48h
CCCCn1c(N)c(N(Cc2ccccc2OC)C(=O)c2sccc2C)c(=O)[nH]c1=O	.	-13%	2%	-13%
Cc1ccc2c(c1)N(CC(=O)NC1CCCCCC1)C(=O)c1cccnc1O2	-19%	-13%	1%	?
COc1ccc(CNCC(O)COc2ccc(C(C)(C)c3ccccc3)cc2)cc1 (configuration not stated)	0%	?	-1%	9.3µM*
CN(/N=C\c1ccccc1O)c1ccc2ccccc2n1	-12%	.	.	.
Cc1ccccc1NC(=O)N1CCN(c2ncccn2)CC1	.	2.3µM*	-1%	16%
CCOC(=O)C1CCN(Cc2ccc(O)c3ncccc23)CC1	-6%	41%	?	10µM*
c1ccc(-c2nnc3sc(-c4ccncc4)nn23)cc1	-1%	.	2%	-26%
CC(=O)Nc1ccc(NC(=O)CSc2nc(C)nc3sc(C)c(C)c23)cc1	9%	79%	3%	-3%
C#Cc1ccc(CN2CCC(Oc3cc(C(=O)NC4CC4)ccc3OC)CC2)cc1	3%	-1%	2%	13µM*
COc1ccc(N=C2S/C(=C\c3ccc(C)o3)C(=O)N2CC(C)C)cc1	1%	3.3µM*	9%	.
CC(C)CCC(CC(C)O)c1n[nH]c(=S)n1-c1ccccc1 (configuration not stated)	-4%	2.3µM*	0%	-1%
COC(=O)[C@]1(Cc2ccccc2)N[C@H](CN(C)C(=O)c2ccc(C)cc2)[C@@H]2C(=O)N(Cc3ccccc3)C(=O)[C@@H]21	.	.	-2%	.
N#Cc1ccc(OCC(=O)N2CCCC2=O)cc1	.	6%	0%	?
CN(C)c1nc(N/N=C/c2c[nH]c3ccccc23)nc(N2CCOCC2)n1	.	-27%	0%	?
O=C(COC(=O)c1cnccn1)NCc1ccc2c(c1)OCO2	.	-5%	-4%	9%
O=C(COC(=O)C1CC2CCCC(C1)C2=O)NC1CCCCC1 (configuration not stated)	.	-21%	0%	3%
O=C(c1ccccc1)N1CC(COc2ccccc2)OC(c2cccnc2)O1 (configuration not stated)	-83%	.	-16%	7%
Cc1ccc(N(C(=O)CNC(=O)c2ccco2)C(C(=O)NC2CCCCC2)c2cccnc2)cc1 (configuration not stated)	11%	?	0%	-11%
COC(=O)c1ccc(NS(=O)(=O)NC(=O)c2cn(C)c3ccccc23)cc1	2%	19%	-3%	25%
COc1ccc(OC)c(S(=O)(=O)n2ccnc2)c1	2%	.	.	.
O=C(CSc1nncc(=O)[nH]1)NC1CCCCC1	9%	3.7µM*	1%	11%
NCCCc1ccc2oc3ccccc3c2c1	0%	.	.	.
COc1cc(OC)c(C(=O)/C=C/c2ccccc2)c(O)c1O	-73%	12µM*	-7%	?
CCN(C(=O)COC(=O)c1[nH]c(=O)[nH]c(=O)c1N)c1ccccc1	-2%	16%	-6%	12%
Cc1ccc(-n2c(=S)[nH]c3c(oc4ccccc43)c2=O)cc1C	15%	17%	17%	41%
SMILES	NS1 inh	Pf growth 96h	SARS PLP yeast	Pf growth 48h
CC(=O)C[C@H](O)CC(=O)[C@H]1OC(=O)CC/C=C\Cc2ccccc21	.	40%	2%	12%
COC(=O)C[C@]1(C(=O)OC)CN(C#N)N(c2ccc(Cl)cc2)C12c1ccccc1-c1ccccc12	22%	3.7µM*	-20%	3.7µM*
COc1ccccc1CCNC(=O)C(=O)Nc1cc2c3c(c1)C(C)C(=O)N3CCC2 (configuration not stated)	.	?	-1%	13µM*
CCn1cc(CN2CCC(C(=O)Nc3cccc(-c4cccc(OC)c4)c3)CC2)cn1	0%	-15%	-4%	-24%
Cc1ccc(NC(=O)CSC2=NN3CCCC(=O)N=C3S2)cc1Cl	-6%	?	-1%	?
COc1cc(/C=C2\SC(=O)NC2=O)ccc1OCC(=O)N1CCOCC1	.	.	2%	.
COCc1cc(C)nc(SCc2ccc([N+](=O)[O-])cc2)c1C#N	18%	75%	6%	-50%
O=C(CSc1ncn(-c2ccccc2)n1)N1CCc2ccccc21	-7%	10µM*	-5%	21%
CC1(C)CC(C)(c2ccc(O)cc2O)N(c2cccc(Cl)c2)C(=S)N1 (configuration not stated)	-4%	?	16%	4.1µM*
Cc1ccc(CNC(=O)C2CCCN(S(=O)(=O)c3c(C)noc3/C=C/N(C)C)C2)cc1 (configuration not stated)	22%	?	4%	13µM*
COc1ccc([C@@H]2CC(=O)c3c(O)cc(O[C@H]4O[C@@H](CO[C@H]5O[C@@H](C)[C@@H](O)[C@@H](O)[C@@H]5O)[C@@H](O)[C@@H](O)[C@@H]4O)cc3O2)cc1O	.	-1%[12.8 µM]	.	-4%[12.8 µM]
Cc1ccc(S(=O)(=O)N[C@H](C(=O)O)C(C)C)cc1	-3%	.	.	.
COc1cc(C(=O)OCc2csc(CC(=O)Nc3ccccc3C)n2)ccc1OCC(C)C	.	9.3µM*	-7%	13µM*
COc1ccc(CCNC(=O)CCCn2c(=O)c3cccn3c3cccnc32)c(OC)c1	13%	10µM*	1%	?
COc1ccc(C(=O)NCCS(=O)(=O)N2CCc3ccccc3C2)cc1	.	18%	0%	28%
Oc1ccc(Br)cc1CNc1cccc2cccnc12	-115%	9.3µM*	-26%	?
O=C(Nc1ccccc1)N1CCC(C(=O)N2CCCC(C(F)(F)F)C2)CC1 (configuration not stated)	-9%	?	0%	?
C/C(=N\Nc1nc2ccccc2[nH]1)c1ccc(N2CCOCC2)cc1	.	1.7µM*	0%	4.1µM*
O=C(CN1C(=O)c2ccccc2S1(=O)=O)Nc1ccc([N+](=O)[O-])cc1	.	.	0%	.
O=C1C(=O)N(CCS(=O)(=O)c2ccccc2)c2ccc(F)cc21	2%	9.3µM*	3%	?
CCOc1ccc(NC(=O)C(C)Sc2nnc(C)n2C)cc1 (configuration not stated)	-6%	13µM*	4%	7%
CCN(CC)S(=O)(=O)c1cc(NC(=O)C(C)N(C)CC(=O)Nc2c(C)cccc2C)ccc1C (configuration not stated)	-21%	12µM*	-7%	12µM*
CC(C)CCn1c(CN2CCN(C(=O)c3ccco3)CC2)nc2c1c(=O)n(C)c(=O)n2C	-15%	6.6µM*	-2%	.
CC(Sc1nnc(N)s1)C(=O)Nc1ccc2c(c1)OCCO2 (configuration not stated)	12%	-6%	5%	32%
CCn1c2c(c(=N)c3ccccc31)CCC2	-5%	?	0%	?
CCN(c1ccccc1)S(=O)(=O)c1ccc(OC)c(NC(=O)CNCCc2ccccc2)c1	9%	?	-1%	12µM*
CO/N=C(/C(=O)N[C@@H]1C(=O)N2C(C(=O)O)=CCS[C@H]12)c1cnc(N)s1	0%	92%	3%	0%

Source: PubChem BioAssay
